Test results published in the supplement of paper PMC9262897, “Low-cost anti-mycobacterial drug discovery using engineered E. coli” (Nature Communications, 2022).
Counter-ions that a name gives are not always drawn. ± gives the standard deviation of the averaged measurements.

What follows are molecules tested on E. coli TESEC Mtb DapB (assay: growth (OD600 after 10 h); higher = more growth (less inhibition)). Conditions: arabinose induction (level): High; compound 0.1 mM; raw OD600 reference: median of DMSO wells […], cell-free background 0.041.
Procedure: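 TESEC E. coli strains in which the native enzyme is deleted and replaced by arabinose-inducible Mtb Asd, DapB, CysH or TrpD, each grown in its selective medium. Strains were screened against the Prestwick library at 0.1 mM and 1% DMSO in 384-well format at low and high arabinose induction. Growth is read as OD600 after 10 h in triplicate.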

| Compound | growth |
| --- | --- |
| CN1CCN2c3ncccc3Cc3ccccc3C2C1 (stereo not given) [Mirtazapine] | 0.212 ± 0.0063 |
| O=P(O)(O)C(Cl)(Cl)P(=O)(O)O [Clodronate] | 0.223 ± 0.024 |
| O=C(CCNNC(=O)c1ccncc1)NCc1ccccc1 [Nialamide] | 0.217 ± 0.034 |
| CC(=O)OCC(=O)[C@@]12OC(C)(C)O[C@@H]1C[C@H]1[C@@H]3C[C@H](F)C4=CC(=O)C=C[C@]4(C)[C@@]3(F)[C@@H](O)C[C@@]12C [Fluocinonide] | 0.222 ± 0.013 |
| CN(C)CCC=C1c2ccccc2COc2ccccc21 [Doxepin hydrochloride] | 0.169 ± 0.013 |
| Cc1cccc(N(C)C(=S)Oc2ccc3ccccc3c2)c1 [Tolnaftate] | 0.174 ± 0.012 |
| CCS(=O)(=O)CCn1c([N+](=O)[O-])cnc1C [Tinidazole] | 0.204 ± 0.0081 |
| CCCOc1ccc2[nH]c(NC(=O)OC)nc2c1 [Oxibendazol] | 0.191 ± 0.013 |
| Clc1ccc(CSC(Cn2ccnc2)c2ccc(Cl)cc2Cl)cc1 (stereo not given) [Sulconazole nitrate] | 0.0605 ± 0.00098 |
| CC[C@H]1OC(=O)[C@H](C)[C@@H](O[C@H]2C[C@@](C)(OC)[C@@H](O)[C@H](C)O2)[C@H](C)[C@@H](O[C@@H]2O[C@H](C)C[C@H](N(C)C)[C@H]2O)[C@](C)(O)C[C@@H](C)C(=O)[C@H](C)[C@@H](O)[C@]1(C)O [Erythromycin] | 0.04857 ± 0.00045 |
| CCn1cc(C(=O)O)c(=O)c2cc(F)c(N3CCN(C)CC3)cc21 [Pefloxacine] | 0.0696 ± 0.0096 |
| NC[C@H]1CC[C@H](C(=O)O)CC1 [Tranexamic acid] | 0.188 ± 0.011 |
| CC[N+](C)(C)c1cccc(O)c1 [Edrophonium chloride] | 0.203 ± 0.017 |
| CCOC(=O)OC(C)OC1=C(C(=O)Nc2ccccn2)N(C)S(=O)(=O)c2ccccc21 (stereo not given) [Ampiroxicam] | 0.206 ± 0.024 |
| CN(C)CCCSC(=N)N [Dimaprit dihydrochloride] | 0.196 ± 0.006 |
| O=C(O)c1cc(-c2ccc(F)cc2F)ccc1O [Diflunisal] | 0.172 ± 0.0032 |
| Cc1cc(=O)n(-c2ccccc2)n1C [Antipyrine] | 0.191 ± 0.0076 |
| NC(=O)N/N=C/c1ccc([N+](=O)[O-])o1 [Nitrofural] | 0.11 ± 0.0086 |
| O=C1[C@H](CC[C@H](O)c2ccc(F)cc2)[C@@H](c2ccc(O)cc2)N1c1ccc(F)cc1 [Ezetimibe] | 0.0503 ± 0.003 |
| CCOC(=O)C1=C[C@]2(CC)CCCN3CCc4c(n1c1ccccc41)[C@@H]32 [Vinpocetine] | 0.164 ± 0.0032 |

Same assay, conditions: arabinose induction (level): Low; compound 0.1 mM; raw OD600 reference: median of DMSO wells 0.227, cell-free background 0.041

| Compound | growth |
| --- | --- |
| CN1CCN2c3ncccc3Cc3ccccc3C2C1 (stereo not given) [Mirtazapine] | 0.249 ± 0.019 |
| O=P(O)(O)C(Cl)(Cl)P(=O)(O)O [Clodronate] | 0.212 ± 0.024 |
| O=C(CCNNC(=O)c1ccncc1)NCc1ccccc1 [Nialamide] | 0.249 ± 0.014 |
| CC(=O)OCC(=O)[C@@]12OC(C)(C)O[C@@H]1C[C@H]1[C@@H]3C[C@H](F)C4=CC(=O)C=C[C@]4(C)[C@@]3(F)[C@@H](O)C[C@@]12C [Fluocinonide] | 0.234 ± 0.033 |
| CN(C)CCC=C1c2ccccc2COc2ccccc21 [Doxepin hydrochloride] | 0.182 ± 0.013 |
| Cc1cccc(N(C)C(=S)Oc2ccc3ccccc3c2)c1 [Tolnaftate] | 0.243 ± 0.029 |
| CCS(=O)(=O)CCn1c([N+](=O)[O-])cnc1C [Tinidazole] | 0.212 ± 0.027 |
| CCCOc1ccc2[nH]c(NC(=O)OC)nc2c1 [Oxibendazol] | 0.219 ± 0.027 |
| Clc1ccc(CSC(Cn2ccnc2)c2ccc(Cl)cc2Cl)cc1 (stereo not given) [Sulconazole nitrate] | 0.0607 ± 0.0018 |
| CC[C@H]1OC(=O)[C@H](C)[C@@H](O[C@H]2C[C@@](C)(OC)[C@@H](O)[C@H](C)O2)[C@H](C)[C@@H](O[C@@H]2O[C@H](C)C[C@H](N(C)C)[C@H]2O)[C@](C)(O)C[C@@H](C)C(=O)[C@H](C)[C@@H](O)[C@]1(C)O [Erythromycin] | 0.052 ± 0.0057 |
| CCn1cc(C(=O)O)c(=O)c2cc(F)c(N3CCN(C)CC3)cc21 [Pefloxacine] | 0.0585 ± 0.002 |
| NC[C@H]1CC[C@H](C(=O)O)CC1 [Tranexamic acid] | 0.214 ± 0.018 |
| CC[N+](C)(C)c1cccc(O)c1 [Edrophonium chloride] | 0.27 ± 0.098 |
| CCOC(=O)OC(C)OC1=C(C(=O)Nc2ccccn2)N(C)S(=O)(=O)c2ccccc21 (stereo not given) [Ampiroxicam] | 0.266 ± 0.048 |
| CN(C)CCCSC(=N)N [Dimaprit dihydrochloride] | 0.199 ± 0.016 |
| O=C(O)c1cc(-c2ccc(F)cc2F)ccc1O [Diflunisal] | 0.17 ± 0.0045 |
| Cc1cc(=O)n(-c2ccccc2)n1C [Antipyrine] | 0.204 ± 0.0077 |
| NC(=O)N/N=C/c1ccc([N+](=O)[O-])o1 [Nitrofural] | 0.145 ± 0.016 |
| O=C1[C@H](CC[C@H](O)c2ccc(F)cc2)[C@@H](c2ccc(O)cc2)N1c1ccc(F)cc1 [Ezetimibe] | 0.04873 ± 0.00038 |
| CCOC(=O)C1=C[C@]2(CC)CCCN3CCc4c(n1c1ccccc41)[C@@H]32 [Vinpocetine] | 0.191 ± 0.0094 |
